This is a sample that favours compounds with a hit; in the whole collection about 11% have one here.
AmpC no deterg: qHTS Inhibitors of AmpC Beta-Lactamase (assay without detergent); actives 0.52% (n = 330,000); AmpC nitrocefin hydrolysis, absorbance 480 nm, 0.0001% Triton; P00811; Potency, µM (top dose mostly 57.1 µM), actives largely listed as inhibitors; AID 485341, 2010; note: nearly all actives have a fitted effect of over 20% in size
Target sequence (P00811 whole entry, looked up): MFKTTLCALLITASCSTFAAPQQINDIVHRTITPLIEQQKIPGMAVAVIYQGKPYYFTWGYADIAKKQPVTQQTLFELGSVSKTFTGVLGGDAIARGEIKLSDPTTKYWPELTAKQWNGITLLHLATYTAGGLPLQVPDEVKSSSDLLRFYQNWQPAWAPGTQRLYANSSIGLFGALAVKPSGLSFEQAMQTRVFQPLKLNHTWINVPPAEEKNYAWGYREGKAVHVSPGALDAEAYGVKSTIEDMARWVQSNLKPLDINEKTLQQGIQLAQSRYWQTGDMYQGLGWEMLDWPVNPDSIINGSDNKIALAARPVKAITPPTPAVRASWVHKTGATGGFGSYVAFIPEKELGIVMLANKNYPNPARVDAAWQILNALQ
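AmpC (5.3 nM in the dispensed reagent) in 20 mM phosphate pH 7.0 with 0.01% (detergent screen) or 0.0001% Triton X-100 was preincubated with compounds for 15 min at room temperature. Nitrocefin was then added from an 800 uM solution, and hydrolysis was followed at 480 nm.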
Pf growth 48h: Primary qHTS for delayed death inhibitors of the malarial parasite plastid, 48 hour incubation. P. falciparum luciferase growth in erythrocytes, 48 h. Potency, µM (titrated, usually from 28.7 µM), most hits filed as inhibitors. actives 5.9% (n = 310,000). AID 504832, 2011
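Read-out is firefly luciferase luminescence from an integrated reporter in P. falciparum, so falling signal marks reduced parasite growth. Infected erythrocytes were at 2% hematocrit and 0.1% parasitemia (final) in Albumax-supplemented RPMI 1640.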
AmpC detergent: qHTS Inhibitors of AmpC Beta-Lactamase (assay with detergent); P00811; Potency, µM (doses to about 114 µM), hits mostly inhibitors; actives 0.041% (n = 370,000); AmpC hydrolysis of nitrocefin, absorbance 480 nm, 0.01% Triton; note: nearly all actives have a fitted effect of over 25% in size
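20 mM phosphate pH 7.0 + 0.01% (detergent screen) or 0.0001% Triton X-100; 5.3 nM AmpC reagent; cpd preinc 15 min RT; nitrocefin (800 uM stock) to start; A480 q20 s × 4 min; Activity was normalised to no-enzyme and no-compound control wells.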
HCV inh: qHTS Assay for Inhibitors of Hepatitis C Virus (HCV). Huh7.5.1 HCVcc-Cre infection, luciferase reporter, 44 h. Potency, µM (highest dose often 41.8 µM), hits mostly inhibitors. actives 3.4% (n = 340,000)
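Reporter virus HCVcc-Cre (~0.5 moi) infects cells exposed to compound; seeding density 1,000 cells/well with 4 h settling beforehand. Luminescence, 15 sec read, taken 44 h post-infection following a 15 min RT substrate incubation.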
Pf growth 96h: Primary qHTS for delayed death inhibitors of the malarial parasite plastid, 96 hour incubation; AID 504834, 2011; actives 6.9% (n = 320,000); Potency, µM (top dose mostly 28.7 µM), usual class: inhibitors; P. falciparum luciferase reporter growth, 96 h
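Parasite growth measured via integrated firefly luciferase reporter in P. falciparum. Infected erythrocytes at 2% hematocrit, 0.05% parasitemia final were treated 96 hours at 37 C under 5% CO2, and luminescence was read.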
AMA1-RON2 inh: qHTS for Inhibitors of AMA1-RON; Towards Development of Antimalarial Drug Lead: Primary Screen; Plasmodium falciparum AMA1 (3D7) - RON2 peptide interaction; AlphaScreen AMA1-biotinylated RON2 peptide binding; Potency, µM (titrated, usually from 58.2 µM), hits mostly inhibitors; actives 0.2% (n = 360,000); AID 720542, 2013; note: nearly all actives have a fitted effect of over 45% in size
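AMA1 (3D7) with his tag at 25 nM final met compounds first, then biotinylated RON2 peptide at 25 nM; detection used donor plus acceptor beads, 10 µg/mL apiece, read by AlphaScreen after 30 min at room temperature.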
Hits are given with their value; i = inactive; ? = inconclusive; nt = not tested or not shown; [ ] = dose if it differs, or a comment. Calls come from the whole dose curve; as a rule, active = well fitted curve in the direction sought with a large enough effect; inconclusive = small, poorly fitted or top-dose-only effect, or another doubt; inactive = no such curve, though single readings can be large; an effect the other way counts as inactive or inconclusive.

SMILES	AmpC no deterg	Pf growth 48h	AmpC detergent	HCV inh	Pf growth 96h	AMA1-RON2 inh
CCC(C)(C)NC(=O)C(c1ccncc1)N(Cc1cccs1)C(=O)Cn1nnc2ccccc21 (stereo unspecified)	i	?	i	i	12µM	i
COc1ccc(CCCc2nnc(SCC(=O)Nc3ccc(C)cc3)o2)cc1C	nt	nt	i	nt	nt	nt
S=C(NCCc1ccccc1)NCC(c1ccco1)N1CCCCC1 (stereo unspecified)	i[2.29 µM]	?	i	i	2.6µM	i
CCC(CC)C(=O)Nc1cc(-c2cn3cccnc3n2)ccc1OC	nt	nt	i	nt	nt	nt
O=C(Cn1c(=O)n(Cc2ccco2)c(=O)c2oc3ccccc3c21)Nc1ccc(F)c(Cl)c1	nt	nt	i	nt	nt	nt
CCOc1ccc(-c2c(=O)n(OCc3ccc([N+](=O)[O-])cc3)c3ccccc3[n+]2[O-])cc1	i	i	?	i	11.7µM	nt
COc1ccc(C2C(C(N)=O)=C(C)Nc3nc(SCc4ccccc4Cl)nn32)cc1OC (stereo unspecified)	nt	nt	i	nt	nt	nt
CCn1nc(-c2ccccc2)c(-c2ccccc2)c(C(=O)Nc2ccc(NC(C)=O)cc2)c1=O	nt	nt	i	nt	nt	nt
CCOC(=O)N1CCN(C(=O)CN(c2cc(C)ccc2OC)S(=O)(=O)c2ccc(C)cc2)CC1	nt	nt	i	nt	nt	nt
O=P(O)(O)OP(=O)(O)O	nt	3.8µM	nt	nt	?	nt
COc1ccc(C2CN=NC23CCc2ccccc2C3=O)cc1 (stereo unspecified)	i	13µM	i	i	?	i
O=C(Cn1cc(SCc2ccc(Cl)cc2)c2ccccc21)N1CCCC1	nt	nt	i	nt	nt	nt
CCn1nc(-c2ccccc2)c(-c2ccccc2)c(C(=O)Nc2nc(C)c(C(C)=O)s2)c1=O	nt	nt	i	nt	nt	nt
O=C(CSc1nc2c(cnn2-c2ccc(F)cc2)c(=O)[nH]1)Nc1ccc(Br)cc1	nt	nt	i	nt	nt	nt
COc1ccc2c(c1)CC(NC(=O)Nc1c(C)cc(C)cc1C)CO2 (stereo unspecified)	nt	nt	i	nt	nt	nt
CC(=O)O[C@]1(C(C)=O)CC[C@H]2[C@@H]3C=C(Cl)C4=CC(=O)[C@@H]5C[C@@H]5[C@]4(C)[C@H]3CC[C@@]21C	i	10.7µM	i	i	8.49µM	i
CN(Cc1ccccc1)C(=O)CSc1nc2ccccc2n1Cc1ccccc1F	nt	nt	i	nt	nt	nt
CCc1ccc(NC(=O)Cn2c(=O)n(CCC(=O)NCCc3ccc(OC)c(OC)c3)c(=O)c3ccccc32)cc1	nt	nt	i	nt	nt	nt
CC(=O)O[C@@]12CO[C@@H]1C[C@@H](O)[C@@]1(C)C(=O)[C@H](O)C3=C(C)[C@@H](OC(=O)[C@H](O)[C@@H](NC(=O)c4ccccc4)c4ccccc4)C[C@@](O)([C@@H](OC(=O)c4ccccc4)C12)C3(C)C (stereo partly specified)	i	?	i	0.316µM	0.0465µM	i
COc1ccc(CN(C)Cc2nc(Cc3cccc(F)c3)no2)c2cccnc12	i	?	i	10µM	?	i
CC(C)(C)OC(=O)NCCCC[C@H](NC(=O)c1[nH]cnc1C(=O)Nc1ccccc1)C(=O)OC(C)(C)C	i	4.65µM	i	?	5.22µM	i
COc1ccccc1NC(=O)CCCN1C(=O)C2CC=CCC2C1=O (stereo unspecified)	i	i	i	nt	6.6µM	i
CCS(=O)(=O)c1ccc(OC)c(N=Nc2ccc(O)c3ncccc23)c1	i	?	i	?	?	i
COc1ccc(C2Nc3ccccc3C(=O)N2Cc2ccccc2)cc1COc1ccc(Cl)cc1Cl (stereo unspecified)	i	1.7µM	i	nt	i	nt
Cc1ccc(-n2c(=O)c3ccccc3n(CC(=O)Nc3cccc(C(F)(F)F)c3)c2=O)cc1	nt	nt	i	nt	nt	nt
SMILES	AmpC no deterg	Pf growth 48h	AmpC detergent	HCV inh	Pf growth 96h	AMA1-RON2 inh
CC(C)(CN1CCN(C(c2ccccc2)c2ccccc2)CC1)NS(=O)(=O)c1ccccc1	i	12µM	i	?	10µM	i
Cc1ccc(Cl)cc1N(Cc1ccc(C(=O)NCc2cccnc2)cc1)S(=O)(=O)c1ccccc1	i	?	i	i	13.1µM	i
Cc1ccc(-c2nc(P(=O)(c3ccccc3)c3ccccc3)c(N3CCOCC3)o2)cc1	i	10µM	i	?	10µM	i
CC1=Nc2ccccc2N=C(NC(=O)c2ccccc2)C1c1ccccc1 (stereo unspecified)	i	4.15µM	i	?	?	i
O=C(Nc1ccccc1)C1=C[C@H](c2csc3ccccc23)C[C@H](OCCCCO)O1	i	?	i	i	8.3µM	i
Cc1cccc(NC(=S)Nc2cccc(C)n2)n1	i	?	i	?	13µM	i
CNCCc1c[nH]c2ccccc12	i	i	i	i	i	i
CCCc1nc(C)c2c(=O)[nH]c(-c3cc(S(=O)(=O)N4CCN(CC)CC4)ccc3OCC)nn12	nt	?	nt	i	7.6µM	i
O=C(c1ccc(Br)o1)N1N=C(c2ccc(Cl)cc2)CC1c1ccco1 (stereo unspecified)	i	?	i	?	9.3µM	i
O=C(CCSCCc1ccccn1)Nc1ccc(Cc2ccncc2)cc1	i	?	i	i	12µM	i
CN(C)C1=NC[C@H](Cc2ccccc2)N1CC1CCCCCC1	i	11.7µM	i	?	?	i
CCN(CC)C(=O)[C@H]1C[C@H](CC(=O)NCCCN(C)C)C(=O)N2CCc3c([nH]c4ccc(Cl)cc34)[C@]12C	i	nt	nt	?	nt	i
COc1cccc(C2CC(c3cccc(NS(C)(=O)=O)c3)=NN2C(=O)c2ccccc2)c1OC (stereo unspecified)	i	1.9µM	i	?	?	i
O=C(Nc1nnc(S(=O)(=O)N2CCCc3ccccc32)s1)c1ccccc1Cl	nt	nt	i	nt	nt	nt
CCOC(=O)c1cc(-c2ccccc2)nc2c1c(C)nn2-c1ccccn1	i	?	i	10µM	nt	i
CCOC(=O)N1CCN(C(=O)c2ccc3c(c2)N(Cc2ccccc2)CCS3)CC1	i	?	i	?	12µM	i
O=C(Nc1ccc(-c2nc3ccccc3o2)c(O)c1)c1cc(-n2cnnc2)ccc1Cl	i	9.28µM	?	11.2µM	i	i
O=C(CNC(=O)c1ccccc1Cl)N/N=C/c1ccc([N+](=O)[O-])s1	i	?	?	13µM	?	i
CC(=O)NC1C(=O)N(Cc2ccccc2)c2ccc(Br)cc21 (stereo unspecified)	i	i	i	i	?	i
CC(=O)O[C@H]1C(=O)[C@@]2(C)[C@H]([C@H](OC(=O)c3ccccc3)[C@]3(O)C[C@H](OC(=O)[C@H](O)[C@@H](NC(=O)c4ccccc4)c4ccccc4)C(C)=C1C3(C)C)[C@]1(OC(C)=O)CO[C@@H]1C[C@@H]2O	i	0.0738µM	?	?	0.0586µM	i
Cc1cccc(-n2nnc(-c3nc(-c4cccs4)no3)c2N)c1C	nt	nt	i	nt	nt	nt
Cc1cc(N2CCN(C)CC2)nc2ccc(NC(=O)Nc3cccc(Cl)c3)cc12	nt	nt	i	nt	nt	nt
CCOC(=O)[C@H]1[C@H]2COc3ccc(OC)cc3[C@@H]2N2C(=O)c3cc(OC)c(OC)cc3NC(=O)[C@@]12C	i	12µM	i	i	?	i
CCOc1ccccc1CNC(=O)C1CCN(c2nnc(C)c3c(C)n(-c4ccc(C)cc4)nc23)CC1	i	?	i	11µM	?	i
CCc1c(C)nc2[nH]nc(-c3ccccc3)n2c1=O	i	i	i	i	i	i
CC(C)COc1ccc(C/C(N)=N/n2cnnc2)cc1	i	i	i	14µM	i	?
Cc1ccc(OCC(=O)N/N=C/c2ccc([N+](=O)[O-])o2)cc1	i	10µM	i	?	?	i
